# According to paper PMC7862700, “An all-to-all approach to the identification of sequence-specific readers for epigenetic DNA modifications on cytosine”:
# Key:
# Test in all cases: DAPPL (digital affinity profiling via proximity ligation, sequencing); 10 mM Tris-HCl pH 7.5, 50 mM NaCl, 1 mM DTT, 4% glycerol, room temperature, 30 min; GST-TFs on glutathione beads, 16-mer random dsDNA library, 0.1% formaldehyde crosslink after washing; high values mean tight binding
# FEV = target: T1, FEV (Homo sapiens, UniProt Q99581 1-238); settings: protein: recombinant; tags: N-terminal GST; dsDNA, one strand shown
# T1 sequence: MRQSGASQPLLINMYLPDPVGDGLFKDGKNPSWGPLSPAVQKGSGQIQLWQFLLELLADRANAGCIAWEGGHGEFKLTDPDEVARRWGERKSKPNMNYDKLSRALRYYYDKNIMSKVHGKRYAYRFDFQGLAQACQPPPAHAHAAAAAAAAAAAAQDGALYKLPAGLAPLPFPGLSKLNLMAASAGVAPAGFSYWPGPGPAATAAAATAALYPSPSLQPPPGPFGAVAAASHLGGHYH
# Outline: (§1)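 Human transcription factors fused to GST were expressed in yeast, captured on glutathione beads, given DNA barcodes and pooled with a GST-only negative control. Pools were incubated with 200 nmole of a 16-mer random double-stranded DNA library in Tris/NaCl/DTT/glycerol buffer at room temperature for 30 min. They were then washed, crosslinked with 0.1% formaldehyde, proximity-ligated (BsaI/T4 ligase, 1 h, 37 °C), PCR-amplified and sequenced on an Illumina NextSeq500. Binding signal is each 6-mer's read frequency for a factor divided by its frequency for the GST control.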
# ETV5 = ETV5 (Homo sapiens, UniProt P41161 1-510); settings: protein: recombinant; tags: N-terminal GST; dsDNA, one strand shown
# Outline: as §1
# HSF1 = HSF1 (Homo sapiens, UniProt Q00613 1-529); settings: protein: recombinant; tags: N-terminal GST; chain copies: 3; dsDNA, one strand shown
# Outline: as §1
# SPIC = target: T2, SPIC (Homo sapiens, UniProt Q8N5J4 1-248); settings: protein: recombinant; tags: N-terminal GST; dsDNA, one strand shown
# T2 sequence: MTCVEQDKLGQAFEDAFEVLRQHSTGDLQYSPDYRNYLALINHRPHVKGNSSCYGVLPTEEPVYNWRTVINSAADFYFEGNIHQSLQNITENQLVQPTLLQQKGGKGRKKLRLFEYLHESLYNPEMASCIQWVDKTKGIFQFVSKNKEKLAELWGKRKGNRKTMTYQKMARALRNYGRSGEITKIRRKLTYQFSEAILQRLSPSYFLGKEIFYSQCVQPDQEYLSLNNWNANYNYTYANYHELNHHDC
# Outline: as §1
# ELF4 = ELF4 (Homo sapiens, UniProt Q99607 1-663); settings: protein: recombinant; tags: N-terminal GST; dsDNA, one strand shown
# Outline: as §1
# ELK4 = target: T3, ELK4 (Homo sapiens, UniProt P28324-2 1-405); settings: protein: recombinant; tags: N-terminal GST; dsDNA, one strand shown
# T3 sequence: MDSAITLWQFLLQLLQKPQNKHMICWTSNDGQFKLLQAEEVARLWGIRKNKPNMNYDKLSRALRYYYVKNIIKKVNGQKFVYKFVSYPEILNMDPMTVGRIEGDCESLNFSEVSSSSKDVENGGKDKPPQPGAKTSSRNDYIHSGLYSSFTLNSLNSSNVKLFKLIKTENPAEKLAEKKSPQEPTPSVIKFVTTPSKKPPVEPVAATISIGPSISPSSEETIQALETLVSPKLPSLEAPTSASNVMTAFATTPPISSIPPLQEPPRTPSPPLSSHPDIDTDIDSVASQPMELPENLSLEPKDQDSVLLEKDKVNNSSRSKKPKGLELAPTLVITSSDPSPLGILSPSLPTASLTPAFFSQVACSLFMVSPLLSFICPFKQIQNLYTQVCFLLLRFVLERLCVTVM
# Outline: as §1
# ETV2 = target: T4, ETV2 (Homo sapiens, UniProt O00321 1-342); settings: protein: recombinant; tags: N-terminal GST; dsDNA, one strand shown
# T4 sequence: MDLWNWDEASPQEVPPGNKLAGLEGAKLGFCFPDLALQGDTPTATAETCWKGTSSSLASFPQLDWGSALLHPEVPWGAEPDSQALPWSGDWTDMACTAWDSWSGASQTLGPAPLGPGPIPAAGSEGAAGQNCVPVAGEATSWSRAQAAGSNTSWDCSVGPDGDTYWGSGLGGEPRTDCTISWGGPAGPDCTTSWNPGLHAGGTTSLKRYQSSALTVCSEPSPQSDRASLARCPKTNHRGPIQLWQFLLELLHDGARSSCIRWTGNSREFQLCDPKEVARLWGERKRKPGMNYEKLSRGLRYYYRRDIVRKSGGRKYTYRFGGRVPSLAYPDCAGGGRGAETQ
# Outline: as §1
# ELF3 = target: T5, ELF3 (Homo sapiens, UniProt P78545 1-371); settings: protein: recombinant; tags: N-terminal GST; dsDNA, one strand shown
# T5 sequence: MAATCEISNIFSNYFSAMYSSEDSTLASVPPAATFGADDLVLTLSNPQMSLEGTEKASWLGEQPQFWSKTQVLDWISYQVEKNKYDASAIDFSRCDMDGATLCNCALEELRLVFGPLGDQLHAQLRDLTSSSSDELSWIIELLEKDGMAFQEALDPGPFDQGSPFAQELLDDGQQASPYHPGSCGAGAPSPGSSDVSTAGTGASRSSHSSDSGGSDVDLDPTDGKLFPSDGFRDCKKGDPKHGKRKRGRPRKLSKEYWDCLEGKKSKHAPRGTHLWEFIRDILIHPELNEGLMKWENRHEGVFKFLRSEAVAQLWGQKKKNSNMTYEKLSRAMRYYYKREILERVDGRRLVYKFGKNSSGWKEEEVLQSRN
# Outline: as §1
# CRX = CRX (Homo sapiens, UniProt O43186 1-299); settings: protein: recombinant; tags: N-terminal GST; dsDNA, one strand shown
# Outline: as §1
# ETV1 = ETV1 (Homo sapiens, UniProt P50549 1-477); settings: protein: recombinant; tags: N-terminal GST; dsDNA, one strand shown
# Outline: as §1
# ERF = target: T6, ERF (Homo sapiens, UniProt P50548 1-548); settings: protein: recombinant; tags: N-terminal GST; dsDNA, one strand shown
# T6 sequence: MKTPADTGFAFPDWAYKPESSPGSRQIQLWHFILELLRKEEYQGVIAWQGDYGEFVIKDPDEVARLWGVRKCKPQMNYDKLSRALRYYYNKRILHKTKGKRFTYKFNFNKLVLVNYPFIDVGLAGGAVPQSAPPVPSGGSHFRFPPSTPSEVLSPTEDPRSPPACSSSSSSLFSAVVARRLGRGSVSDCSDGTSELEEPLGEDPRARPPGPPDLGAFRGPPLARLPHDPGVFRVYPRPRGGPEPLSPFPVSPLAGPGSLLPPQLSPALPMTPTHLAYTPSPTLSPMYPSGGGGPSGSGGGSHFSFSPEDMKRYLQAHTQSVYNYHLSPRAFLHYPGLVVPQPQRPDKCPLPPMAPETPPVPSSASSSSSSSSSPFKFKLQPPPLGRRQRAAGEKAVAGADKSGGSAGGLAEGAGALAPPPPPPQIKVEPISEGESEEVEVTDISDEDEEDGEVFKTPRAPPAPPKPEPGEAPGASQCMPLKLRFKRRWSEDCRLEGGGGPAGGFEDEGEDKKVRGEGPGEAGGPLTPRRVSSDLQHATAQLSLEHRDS
# Outline: as §1
# ETV3L = target: T7, ETV3L (Homo sapiens, UniProt Q6ZN32 1-361); settings: protein: recombinant; tags: N-terminal GST; dsDNA, one strand shown
# T7 sequence: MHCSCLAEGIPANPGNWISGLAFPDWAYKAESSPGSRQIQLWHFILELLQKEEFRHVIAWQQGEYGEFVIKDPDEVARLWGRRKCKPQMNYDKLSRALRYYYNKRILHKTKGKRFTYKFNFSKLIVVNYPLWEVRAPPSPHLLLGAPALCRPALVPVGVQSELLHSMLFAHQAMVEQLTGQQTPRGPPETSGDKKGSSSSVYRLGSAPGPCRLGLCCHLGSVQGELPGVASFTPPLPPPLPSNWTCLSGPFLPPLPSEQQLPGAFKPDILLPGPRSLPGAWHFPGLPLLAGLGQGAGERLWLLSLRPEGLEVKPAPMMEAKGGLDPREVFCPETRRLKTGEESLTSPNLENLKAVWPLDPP
# Outline: as §1
# ETS2 = target: T8, ETS2 (Homo sapiens, UniProt P15036 1-469); settings: protein: recombinant; tags: N-terminal GST; dsDNA, one strand shown
# T8 sequence: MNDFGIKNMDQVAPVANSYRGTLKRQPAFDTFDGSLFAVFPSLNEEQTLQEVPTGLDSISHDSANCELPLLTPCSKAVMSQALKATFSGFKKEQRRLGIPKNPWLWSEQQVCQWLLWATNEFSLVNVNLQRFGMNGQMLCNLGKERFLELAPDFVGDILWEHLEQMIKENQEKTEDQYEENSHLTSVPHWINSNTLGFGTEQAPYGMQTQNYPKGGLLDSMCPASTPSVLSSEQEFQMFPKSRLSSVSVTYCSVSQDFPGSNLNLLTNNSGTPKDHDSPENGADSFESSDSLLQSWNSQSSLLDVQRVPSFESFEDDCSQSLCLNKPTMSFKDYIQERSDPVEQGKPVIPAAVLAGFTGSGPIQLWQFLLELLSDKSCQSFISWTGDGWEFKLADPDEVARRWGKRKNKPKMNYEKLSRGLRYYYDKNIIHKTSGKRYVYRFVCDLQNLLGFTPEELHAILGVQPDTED
# Outline: as §1
# SPDEF = target: T9, SPDEF (Homo sapiens, UniProt O95238 1-335); settings: protein: recombinant; tags: N-terminal GST; dsDNA, one strand shown
# T9 sequence: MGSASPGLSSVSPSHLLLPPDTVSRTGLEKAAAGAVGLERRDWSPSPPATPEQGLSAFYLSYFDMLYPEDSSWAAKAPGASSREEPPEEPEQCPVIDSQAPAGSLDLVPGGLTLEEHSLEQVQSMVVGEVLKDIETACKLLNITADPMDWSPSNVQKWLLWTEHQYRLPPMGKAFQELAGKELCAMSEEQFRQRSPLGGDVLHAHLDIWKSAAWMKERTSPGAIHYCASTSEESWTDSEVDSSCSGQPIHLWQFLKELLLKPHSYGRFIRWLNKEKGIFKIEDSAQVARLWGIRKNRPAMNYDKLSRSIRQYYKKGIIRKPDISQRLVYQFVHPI
# Outline: as §1
# ETV7 = target: T10, ETV7 (Homo sapiens, UniProt Q9Y603 1-341); settings: protein: recombinant; tags: N-terminal GST; dsDNA, one strand shown
# T10 sequence: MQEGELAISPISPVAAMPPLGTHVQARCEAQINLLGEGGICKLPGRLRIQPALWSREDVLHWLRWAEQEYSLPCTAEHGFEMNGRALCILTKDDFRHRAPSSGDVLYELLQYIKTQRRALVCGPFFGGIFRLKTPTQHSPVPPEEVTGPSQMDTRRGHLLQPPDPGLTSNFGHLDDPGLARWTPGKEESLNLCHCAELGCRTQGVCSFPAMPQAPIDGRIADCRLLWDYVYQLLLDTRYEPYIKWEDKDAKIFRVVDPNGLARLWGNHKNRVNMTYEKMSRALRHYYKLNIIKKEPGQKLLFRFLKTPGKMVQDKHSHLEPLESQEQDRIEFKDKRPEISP
# Outline: as §1
# ELF5 = target: T11, ELF5 (Homo sapiens, UniProt Q9UKW6-2 1-255); settings: protein: recombinant; tags: N-terminal GST; dsDNA, one strand shown
# T11 sequence: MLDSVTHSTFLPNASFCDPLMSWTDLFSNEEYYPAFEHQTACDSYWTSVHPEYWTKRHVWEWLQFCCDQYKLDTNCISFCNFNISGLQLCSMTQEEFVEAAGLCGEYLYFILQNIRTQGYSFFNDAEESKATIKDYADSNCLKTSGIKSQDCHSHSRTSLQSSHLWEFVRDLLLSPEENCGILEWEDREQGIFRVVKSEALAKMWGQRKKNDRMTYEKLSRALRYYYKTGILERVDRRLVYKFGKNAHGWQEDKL
# Outline: as §1
# ETV3 = target: T12, ETV3 (Homo sapiens, UniProt P41162-2 1-143); settings: protein: recombinant; tags: N-terminal GST; dsDNA, one strand shown
# T12 sequence: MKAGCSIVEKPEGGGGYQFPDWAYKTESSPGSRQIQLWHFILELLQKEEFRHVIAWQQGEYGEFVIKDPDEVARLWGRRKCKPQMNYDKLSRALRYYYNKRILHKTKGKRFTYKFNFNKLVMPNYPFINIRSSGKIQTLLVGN
# Outline: as §1
# ETV6 = ETV6 (Homo sapiens, UniProt P41212 1-452); settings: protein: recombinant; tags: N-terminal GST; dsDNA, one strand shown
# Outline: as §1
# Sequence of ELF4 (Q99607 whole entry): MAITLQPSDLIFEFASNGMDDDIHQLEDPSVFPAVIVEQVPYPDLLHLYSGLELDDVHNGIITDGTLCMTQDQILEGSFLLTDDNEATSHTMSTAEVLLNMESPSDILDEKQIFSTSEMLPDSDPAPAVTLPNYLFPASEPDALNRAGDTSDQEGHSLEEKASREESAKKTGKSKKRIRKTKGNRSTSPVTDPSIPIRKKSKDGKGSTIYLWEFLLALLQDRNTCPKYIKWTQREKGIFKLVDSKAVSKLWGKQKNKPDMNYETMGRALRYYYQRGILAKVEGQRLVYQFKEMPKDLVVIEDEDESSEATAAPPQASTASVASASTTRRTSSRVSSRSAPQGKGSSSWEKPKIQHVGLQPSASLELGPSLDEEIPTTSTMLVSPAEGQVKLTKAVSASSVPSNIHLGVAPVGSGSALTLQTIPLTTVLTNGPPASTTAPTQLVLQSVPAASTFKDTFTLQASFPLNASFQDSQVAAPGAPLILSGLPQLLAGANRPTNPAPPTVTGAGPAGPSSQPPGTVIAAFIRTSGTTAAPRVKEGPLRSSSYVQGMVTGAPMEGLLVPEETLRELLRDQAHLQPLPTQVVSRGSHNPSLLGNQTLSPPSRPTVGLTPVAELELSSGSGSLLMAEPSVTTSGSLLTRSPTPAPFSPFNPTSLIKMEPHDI
# Sequence of ETV5 (P41161 whole entry): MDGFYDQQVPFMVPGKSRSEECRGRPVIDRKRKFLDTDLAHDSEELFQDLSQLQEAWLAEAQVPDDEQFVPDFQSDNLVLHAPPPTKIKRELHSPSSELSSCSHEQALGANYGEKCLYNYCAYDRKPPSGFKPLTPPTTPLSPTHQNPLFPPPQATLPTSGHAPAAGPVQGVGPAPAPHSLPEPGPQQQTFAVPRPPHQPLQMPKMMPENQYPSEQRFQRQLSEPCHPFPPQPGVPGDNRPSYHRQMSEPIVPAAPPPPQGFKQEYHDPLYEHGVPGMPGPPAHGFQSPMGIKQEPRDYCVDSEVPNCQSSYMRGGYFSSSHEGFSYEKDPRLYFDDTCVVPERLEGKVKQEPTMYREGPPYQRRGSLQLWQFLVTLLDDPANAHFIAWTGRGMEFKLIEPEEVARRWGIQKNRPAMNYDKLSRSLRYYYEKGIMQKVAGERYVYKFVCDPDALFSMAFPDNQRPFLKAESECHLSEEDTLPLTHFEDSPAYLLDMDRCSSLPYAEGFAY
# Sequence of ETV1 (P50549 whole entry): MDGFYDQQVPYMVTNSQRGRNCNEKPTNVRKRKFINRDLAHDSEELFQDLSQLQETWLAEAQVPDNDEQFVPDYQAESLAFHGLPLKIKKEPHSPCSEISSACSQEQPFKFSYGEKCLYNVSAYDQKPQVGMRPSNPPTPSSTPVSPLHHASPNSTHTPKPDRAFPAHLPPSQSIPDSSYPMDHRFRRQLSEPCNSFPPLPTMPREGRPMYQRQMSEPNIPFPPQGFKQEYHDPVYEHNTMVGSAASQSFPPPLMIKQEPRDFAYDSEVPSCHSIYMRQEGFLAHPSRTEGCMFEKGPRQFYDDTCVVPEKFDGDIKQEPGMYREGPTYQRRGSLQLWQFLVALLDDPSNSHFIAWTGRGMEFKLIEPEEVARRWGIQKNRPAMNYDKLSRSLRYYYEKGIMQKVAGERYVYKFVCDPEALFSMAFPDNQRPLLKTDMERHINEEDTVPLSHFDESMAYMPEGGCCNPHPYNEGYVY
# Sequence of CRX (O43186 whole entry): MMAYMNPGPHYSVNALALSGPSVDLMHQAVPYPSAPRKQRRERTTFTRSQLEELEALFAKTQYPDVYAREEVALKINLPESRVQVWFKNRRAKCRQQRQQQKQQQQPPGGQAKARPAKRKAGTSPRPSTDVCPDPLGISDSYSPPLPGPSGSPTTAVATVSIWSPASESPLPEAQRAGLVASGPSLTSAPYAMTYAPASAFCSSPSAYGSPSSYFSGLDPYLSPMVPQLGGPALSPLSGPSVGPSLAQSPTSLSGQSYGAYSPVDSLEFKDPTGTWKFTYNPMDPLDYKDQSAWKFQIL
# Sequence of ETV6 (P41212 whole entry): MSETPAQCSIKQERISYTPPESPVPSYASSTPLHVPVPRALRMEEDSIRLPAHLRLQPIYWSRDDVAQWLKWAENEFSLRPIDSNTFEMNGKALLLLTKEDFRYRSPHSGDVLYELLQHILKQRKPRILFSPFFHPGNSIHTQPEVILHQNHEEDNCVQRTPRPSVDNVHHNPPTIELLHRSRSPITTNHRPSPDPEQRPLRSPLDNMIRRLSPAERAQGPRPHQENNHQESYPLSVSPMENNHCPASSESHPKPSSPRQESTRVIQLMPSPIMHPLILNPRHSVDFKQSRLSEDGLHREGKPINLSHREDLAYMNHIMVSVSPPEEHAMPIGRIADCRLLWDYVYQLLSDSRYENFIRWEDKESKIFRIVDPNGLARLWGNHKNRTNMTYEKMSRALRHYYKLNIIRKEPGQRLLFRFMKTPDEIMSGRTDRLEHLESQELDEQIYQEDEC
# Sequence of HSF1 (Q00613 whole entry): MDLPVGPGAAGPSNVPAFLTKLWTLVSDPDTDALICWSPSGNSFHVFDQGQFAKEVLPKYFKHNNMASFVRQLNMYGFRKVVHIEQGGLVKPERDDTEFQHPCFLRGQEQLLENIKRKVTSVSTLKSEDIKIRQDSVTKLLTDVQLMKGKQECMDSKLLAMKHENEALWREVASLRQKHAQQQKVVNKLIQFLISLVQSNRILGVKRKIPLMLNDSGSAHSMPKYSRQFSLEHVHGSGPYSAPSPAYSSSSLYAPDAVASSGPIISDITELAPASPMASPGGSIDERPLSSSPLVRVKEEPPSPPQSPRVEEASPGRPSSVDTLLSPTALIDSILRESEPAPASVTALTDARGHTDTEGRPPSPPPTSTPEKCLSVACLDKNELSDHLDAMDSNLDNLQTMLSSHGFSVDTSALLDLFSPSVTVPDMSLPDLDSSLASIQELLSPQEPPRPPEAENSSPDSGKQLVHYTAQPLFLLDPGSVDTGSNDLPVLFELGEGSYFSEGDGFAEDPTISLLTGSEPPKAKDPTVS
sequence,measurement,setting,value
ATTCGA,binding signal,FEV,"1.27 fold enrichment (6-mer frequency, TF over GST control)"
same,binding signal,ETV5,"1.28 fold enrichment (6-mer frequency, TF over GST control)"
same,binding signal,HSF1,"2.51 fold enrichment (6-mer frequency, TF over GST control)"
same,binding signal,SPIC,"1.41 fold enrichment (6-mer frequency, TF over GST control)"
same,binding signal,ELF4,"1.38 fold enrichment (6-mer frequency, TF over GST control)"
same,binding signal,ELK4,"1.2 fold enrichment (6-mer frequency, TF over GST control)"
same,binding signal,ETV2,"1.37 fold enrichment (6-mer frequency, TF over GST control)"
same,binding signal,ELF3,"1.55 fold enrichment (6-mer frequency, TF over GST control)"
same,binding signal,CRX,"1.63 fold enrichment (6-mer frequency, TF over GST control)"
same,binding signal,ETV1,"1.3 fold enrichment (6-mer frequency, TF over GST control)"
same,binding signal,ERF,"1.29 fold enrichment (6-mer frequency, TF over GST control)"
same,binding signal,ETV3L,"1.47 fold enrichment (6-mer frequency, TF over GST control)"
same,binding signal,ETS2,"1.31 fold enrichment (6-mer frequency, TF over GST control)"
same,binding signal,SPDEF,"1.28 fold enrichment (6-mer frequency, TF over GST control)"
same,binding signal,ETV7,"1.28 fold enrichment (6-mer frequency, TF over GST control)"
same,binding signal,ELF5,"1.24 fold enrichment (6-mer frequency, TF over GST control)"
same,binding signal,ETV3,"1.22 fold enrichment (6-mer frequency, TF over GST control)"
same,binding signal,ETV6,"1.23 fold enrichment (6-mer frequency, TF over GST control)"
